Assay [1] can be described thus: NCI Yeast Anticancer Drug Screen. Data for the rad50 strain (AID 155).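 Further: 0% = growth of vehicle-only cultures of the same strain.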 The following applies: S. cerevisiae rad50 strain growth inhibition, hits give high values. The method, boiled down:
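Genetically altered yeast (DNA repair pathway); compound treatment; growth inhibition vs vehicle ctrl.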

A short description of assay [2]: NCI Yeast Anticancer Drug Screen. Data for the mec2-1 strain (AID 157). The following applies: S. cerevisiae mec2-1 strain, hits give high values. The method in brief: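 Readout is yeast growth inhibition, normalised to vehicle-treated controls, in the mec2-1 strain exposed to compound.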
Assay [3] can be described thus: NCI Yeast Anticancer Drug Screen. Data for the sgs1 mgt1 strain (AID 161).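 Further: 0% = growth of cultures given vehicle only.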 The following applies: S. cerevisiae sgs1 mgt1 strain, hits give high values. The method, boiled down:
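This yeast growth screen uses a strain with defined DNA-repair lesions; compound-treated growth is compared with vehicle-treated growth.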

Assay [4] in a line: NCI Yeast Anticancer Drug Screen. Data for the cln2 rad14 strain (AID 165).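 Further: 0% = growth equal to vehicle treated cultures.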 The settings on record: S. cerevisiae cln2 rad14 strain, hits give high values. The method in brief: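 Relative to vehicle controls, growth inhibition of compound-treated cln2 rad14 yeast was recorded.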
The nature of assay [5]: NCI Yeast Anticancer Drug Screen. Data for the bub3 strain (AID 167). The settings on record: S. cerevisiae bub3 mutant strain, hits give high values. The method, boiled down: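 Yeast carrying a defined mutation is treated with each compound, and growth is compared with that of vehicle-exposed cells to give inhibition.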
Assay [6] in a line: NCI Yeast Anticancer Drug Screen. Data for the mlh1 rad18 strain (AID 175). The following applies: S. cerevisiae mlh1 rad18 strain growth inhibition, hits give high values. The method in brief: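 Test agents were incubated with a yeast strain of defined genotype (DNA damage repair defect). Inhibition of growth was derived by comparison with vehicle-exposed cultures.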
Where [7] appears, read: at 5.0 µM (retest, dose inferred, filed as 0.5).
[8] abbreviates: at 50.0 µM (retest, dose inferred, filed as 5.0).

This is part of a sample that, as a whole, favours compounds with a hit. Of some 79,000 tested, about 15% had one in any assay. Unmarked numbers belong to inactive results. Activity calls are given as the source filed them. No stated cut-off is given here; in the data, active means growth inhibition above about 70%; inactive means the rest.

Take `CCC/C(=N\O)S(=O)(=O)c1ccc(NN=O)nc1`: the growth inhibition in assay [1] (setting [7]) is -18%; in assay [1] (setting [8]), -11%; in assay [1] (at 50.0 µM) it was -22.1%; in assay [2] (setting [7]), -20%; in assay [2] (setting [8]) it was 1%; in assay [2] (at 50.0 µM), -26.8%. Moreover, the growth inhibition in assay [3] (setting [7]) is 3%; in assay [3] (setting [8]) it was -11%; in assay [3] (at 50.0 µM), -36.1%; in assay [4] (setting [7]), -31%; in assay [4] (setting [8]), -13%; in assay [4] (at 50.0 µM), 34.5%. Also, the growth inhibition in assay [5] (setting [7]) was -33%; in assay [5] (setting [8]), -18%; in assay [5] (at 50.0 µM), -4.4%; in assay [6] (setting [7]), -33%; in assay [6] (setting [8]), -21%; in assay [6] (at 50.0 µM) it was -28%.

`O=C(Nc1ccccc1-c1nn(CN2CCNCC2)c(=S)n(CN2CCNCC2)c1=O)C(F)(F)F`: the growth inhibition in assay [1] (setting [7]) was 0%; in assay [1] (setting [8]), 17%; in assay [1] (at 50.0 µM), 7.5%; in assay [2] (setting [7]) it was 0%; in assay [2] (setting [8]), 10%; in assay [2] (at 50.0 µM) it was 25.9%. The growth inhibition in assay [3] (setting [7]) was -2%; in assay [3] (setting [8]) it was 13%; in assay [3] (at 50.0 µM), 12.6%; in assay [4] (setting [7]) it was -4%; in assay [4] (setting [8]), 10%; in assay [4] (at 50.0 µM), 68.1%. For the same molecule, the growth inhibition is 1% in assay [5] (setting [7]); 0% in assay [5] (setting [8]); 8.65% in assay [5] (at 50.0 µM); -2% in assay [6] (setting [7]); 14% in assay [6] (setting [8]); 38.6% in assay [6] (at 50.0 µM).

For `COc1cc(C2c3cc4c(cc3[C@@H](OCCN)[C@H]3COC(=O)C23)OCO4)cc(OC)c1O` (some centres not stated), the growth inhibition in assay [1] (setting [7]) was 47%; in assay [1] (setting [8]), 93% (active); in assay [1] (at 50.0 µM), 52.2%; in assay [2] (setting [7]), 11%; in assay [2] (setting [8]), 55%; in assay [2] (at 50.0 µM), 77.2% (active). Also, the growth inhibition is 29% in assay [3] (setting [7]); 63% in assay [3] (setting [8]); 69.5% in assay [3] (at 50.0 µM); 29% in assay [4] (setting [7]); 28% in assay [4] (setting [8]); 49.6% in assay [4] (at 50.0 µM). Also, the growth inhibition in assay [5] (setting [7]) is 24%; in assay [5] (setting [8]), 44%; in assay [5] (at 50.0 µM) it was 49.5%; in assay [6] (setting [7]), 19%; in assay [6] (setting [8]) it was 68%; in assay [6] (at 50.0 µM) it was 80.7% (active).

In the case of `C(=C\c1cnnc2ccccc12)/c1ccco1`, the growth inhibition in assay [1] (setting [7]) is 2%; in assay [1] (setting [8]), 32%; in assay [1] (at 50.0 µM), 58.2%; in assay [2] (setting [7]), 5%; in assay [2] (setting [8]), 33%; in assay [2] (at 50.0 µM) it was 20.4%. Besides, the growth inhibition in assay [3] (setting [7]) is 6%; in assay [3] (setting [8]), 39%; in assay [3] (at 50.0 µM) it was 29.4%; in assay [4] (setting [7]) it was 2%; in assay [4] (setting [8]) it was 31%; in assay [4] (at 50.0 µM), 80.8% (active). Also, the growth inhibition in assay [5] (setting [7]) is -2%; in assay [5] (setting [8]) it was 27%; in assay [5] (at 50.0 µM), 18.8%; in assay [6] (setting [7]) it was 2%; in assay [6] (setting [8]), 40%; in assay [6] (at 50.0 µM), 39.8%.

Regarding `CC(NNC(=S)N1CCCCCC1)c1cc2ccccc2cn1` (configuration not stated), the growth inhibition is 52% in assay [1] (setting [7]); 95% (active) in assay [1] (setting [8]); 86.2% (active) in assay [1] (at 50.0 µM); 65% in assay [2] (setting [7]); 97% (active) in assay [2] (setting [8]); 78.7% (active) in assay [2] (at 50.0 µM). For the same molecule, the growth inhibition was 93% (active) in assay [3] (setting [7]); 96% (active) in assay [3] (setting [8]); 86.6% (active) in assay [3] (at 50.0 µM); 90% (active) in assay [4] (setting [7]); 91% (active) in assay [4] (setting [8]); 68.5% in assay [4] (at 50.0 µM). For the same molecule, the growth inhibition was 87% (active) in assay [5] (setting [7]); 96% (active) in assay [5] (setting [8]); 83.5% (active) in assay [5] (at 50.0 µM); 47% in assay [6] (setting [7]); 95% (active) in assay [6] (setting [8]); 90.5% (active) in assay [6] (at 50.0 µM).

Regarding `O=C1C(=O)C(CCCO)(CCCO)CCCCCCCCC1(CCCO)CCCO`, the growth inhibition in assay [1] (setting [7]) was -9%; in assay [1] (setting [8]), -3%; in assay [1] (at 50.0 µM), 31.4%; in assay [2] (setting [7]), 5%; in assay [2] (setting [8]), -11%; in assay [2] (at 50.0 µM) it was -35.1%. Moreover, the growth inhibition is 5% in assay [3] (setting [7]); 8% in assay [3] (setting [8]); 0% in assay [3] (at 50.0 µM); 6% in assay [4] (setting [7]); 19% in assay [4] (setting [8]); 63.8% in assay [4] (at 50.0 µM). For the same molecule, the growth inhibition was 13% in assay [5] (setting [7]); -7% in assay [5] (setting [8]); -6.5% in assay [5] (at 50.0 µM); -8% in assay [6] (setting [7]); 0% in assay [6] (setting [8]); -5.95% in assay [6] (at 50.0 µM).

For `CCCCCCCCCCC(=O)CC(=O)c1c(O)cccc1O`, the growth inhibition was -14% in assay [1] (setting [7]); -1% in assay [1] (setting [8]); 1.9% in assay [1] (at 50.0 µM); -11% in assay [2] (setting [7]); 5% in assay [2] (setting [8]); -0.35% in assay [2] (at 50.0 µM). In addition, the growth inhibition is 10% in assay [3] (setting [7]); 5% in assay [3] (setting [8]); 2.4% in assay [3] (at 50.0 µM); 0% in assay [4] (setting [7]); 12% in assay [4] (setting [8]); -37.5% in assay [4] (at 50.0 µM). Also, the growth inhibition in assay [5] (setting [7]) is 12%; in assay [5] (setting [8]), 17%; in assay [5] (at 50.0 µM) it was -1.95%; in assay [6] (setting [7]), -16%; in assay [6] (setting [8]), 16%; in assay [6] (at 50.0 µM), 1.5%.

As to `O=C(c1ccccc1)c1c(CO[N+](=O)[O-])n([O-])c2ccccc2[n+]1=O`, the growth inhibition is 20% in assay [1] (setting [7]); 97% (active) in assay [1] (setting [8]); 98.5% (active) in assay [1] (at 50.0 µM); 14% in assay [2] (setting [7]); 99% (active) in assay [2] (setting [8]); 99% (active) in assay [2] (at 50.0 µM). The growth inhibition in assay [3] (setting [7]) is 10%; in assay [3] (setting [8]), 98% (active); in assay [3] (at 50.0 µM) it was 98.3% (active); in assay [4] (setting [7]), 10%; in assay [4] (setting [8]), 96% (active); in assay [4] (at 50.0 µM) it was 99.2% (active). For the same molecule, the growth inhibition is -5% in assay [5] (setting [7]); 98% (active) in assay [5] (setting [8]); 97.7% (active) in assay [5] (at 50.0 µM); 48% in assay [6] (setting [7]); 99% (active) in assay [6] (setting [8]); 98.8% (active) in assay [6] (at 50.0 µM).

As to `Cc1ccsc1/C=N/Nc1cc(C)c2cccc(C)c2n1`, the growth inhibition in assay [1] (setting [7]) is 1%; in assay [1] (setting [8]), 47%; in assay [1] (at 50.0 µM), 48.5%; in assay [2] (setting [7]) it was -23%; in assay [2] (setting [8]) it was 21%; in assay [2] (at 50.0 µM) it was 30.3%. Besides, the growth inhibition was -11% in assay [3] (setting [7]); 24% in assay [3] (setting [8]); 48.4% in assay [3] (at 50.0 µM); 4% in assay [4] (setting [7]); 38% in assay [4] (setting [8]); 33.8% in assay [4] (at 50.0 µM). The growth inhibition in assay [5] (setting [7]) was -12%; in assay [5] (setting [8]), 63%; in assay [5] (at 50.0 µM) it was 15.4%; in assay [6] (setting [7]) it was -8%; in assay [6] (setting [8]), 57%; in assay [6] (at 50.0 µM), 63.2%.

Source of the values: PubChem BioAssay (NCI).
